Compound activity deposited in PubChem BioAssay by National Center for Advancing Translational Sciences (NCATS).
Hits are enriched below; roughly 21% of the tested compounds scored in any of these assays.
Pf growth 96h: P. falciparum growth inhibition at 96 hours; P. falciparum luciferase reporter growth, 96 h; Potency, µM (titrated, usually from 28.7 µM), most hits filed as inhibitors; 320,000 tested, 6.9% active; AID 504834; active means well fitted inhibition curve with a large enough effect; inconclusive means small, poorly fitted or top-dose-only effect, or another doubt; inactive means no such curve, though single readings can be large or run the other way
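Erythrocytes infected with luciferase-expressing P. falciparum were dispensed at 2% hematocrit and 0.05% parasitemia (final), then incubated with compounds 96 hours at 37 C in 5% CO2. Luminescence after detection reagent addition reported growth.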
Shiga inhibitor: blocks Shiga toxin action in Vero cells; Vero cells, Shiga toxin protein synthesis inhibition reporter; inhibition, % at 38.7 µM; 290,000 tested, 9.2% active; in the data active means inhibition mostly above about 28%, no sharp cut-off; inactive means mostly below about 43%
SARS PLP yeast: inhibitors of SARS-CoV papain-like protease in yeast; S. cerevisiae expressing SARS-CoV PLpro, growth rescue; Potency, µM (titrated, usually from 32.9 µM), hits mostly activators; 330,000 tested, 0.19% active; further: nearly all actives have a fitted effect of over 55% in size
NS1 inh: influenza NS1 inhibition. Potency, µM (titrated, usually from 46.1 µM). 270,000 tested, 0.4% active. AID 2326; further: actives are rising curves; nearly all actives have a fitted effect of over 50% in size
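A cell-based growth assay was used: compounds that relieve NS1-induced slow growth of budding yeast raise OD600. Assay medium was yeast nitrogen base with ammonium sulphate and -URA supplement, pH 6.0, with 2% galactose.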
Pf growth 48h: inhibits P. falciparum growth in the first generation, 48 h. P. falciparum luciferase growth in erythrocytes, 48 h. Potency, µM (top dose mostly 28.7 µM), most hits filed as inhibitors. 310,000 tested, 5.9% active; active means well fitted inhibition curve with a large enough effect; inconclusive means small, poorly fitted or top-dose-only effect, or another doubt; inactive means no such curve, though single readings can be large or run the other way
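Firefly luciferase activity from engineered P. falciparum reports growth; inhibitors lower the luminescent signal. Cultures contained 2% hematocrit erythrocytes at 0.1% final parasitemia.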
CHX counter: counter-screen for Shiga toxin inhibitors: cycloheximide protein synthesis inhibition; cell reporter, cycloheximide protein synthesis inhibition counterscreen; max response, %; 300,000 tested, 12% active; AID 2314; in the data active means max response mostly above about 13%, no sharp cut-off; inactive means mostly below about 14%; further: read at 38.3 µM for the half of the compounds with a filed dose
Numbers stand for hits; – = inactive; ? = inconclusive; · = no result shown; + = active, no number. Unless noted, the call rests on the fitted dose curve.

SMILES	Pf growth 96h	Shiga inhibitor	SARS PLP yeast	NS1 inh	Pf growth 48h	CHX counter
CC1C/C(=N\NC(=S)NC(C)C)CC(C)(C)C1 (stereo not given)	2.94µM	–	–	–	·	–
Cc1c(/C=C2\SC(=Nc3cccc(C(=O)O)c3)NC2=O)c2ccccc2n1C	–	–	–	–	–	–
O=C(NCc1cccnc1)c1csc2c1CCCC2	–	–	–	–	–	–
Cc1ccccc1NC(=O)N1CCN(S(=O)(=O)c2ccccc2)CC1	?	–	–	–	–	–
Cc1cccc(NC(=O)[C@H](Cc2ccccc2)NC(=O)[C@@H]2Cc3ccccc3CN2)c1	–	–	–	–	–	15.3
COC(=O)CCC(=O)OC1(C)C(=O)C=C2C=C(C3CC3)N(CCCOC(C)C)C=C2C1=O (stereo not given)	1.9µM	–	–	–	10µM	–
CC(=O)c1sc(NC(=O)COc2ccc(Cl)cc2C)nc1C	–	–	–	–	?	28
COCCCNC(=O)Cn1nnc(-c2ccc(NC(=O)c3ccccc3F)cc2)n1	–	48	–	–	–	26
CN(CC(=O)Nc1ccc(Cl)c(C(F)(F)F)c1)C(=O)c1ccc(OCC2CCCO2)cc1 (stereo not given)	?	·	–	·	–	·
COc1ccccc1N1CCN(Cc2ccc(OC)c(OC)c2OC)CC1	?	–	–	–	·	–
O=C(NNc1c2ccccc2nc2ccccc12)C12CC3CC(CC(C3)C1)C2	13µM	–	–	–	?	–
Cc1ccc(NC(=O)Cn2cnc3ccccc32)cc1C	–	–	–	·	–	–
CS(=O)(=O)N1CCN(c2ccccc2NC(=O)C(c2ccccc2)c2ccccc2)CC1	·	–	–	–	10.4µM	–
Cc1nnc(N2CCC(C(=O)N3CCCCCC3)CC2)c2nn(-c3ccc(Cl)cc3)c(C)c12	–	–	–	–	?	–
C/C(=N/NC(=O)c1ccco1)c1ccc(NC(=O)c2ccc(F)cc2)cc1	–	57.9	–	–	–	90.1
S=C(NCCc1ccccc1)NCc1cccs1	–	+	–	–	–	54
Cc1ccc(C(=O)Nc2ccc(N3CCN(C(=O)c4ccco4)CC3)cc2)c(Cl)c1	–	–	–	–	13.1µM	–
c1ccc(-c2c3ccccc3nc3[nH]c4ccccc4c23)cc1	?	–	–	–	?	–
COc1ccc2nc(NC(=O)c3cccc(OCc4c(C)noc4C)c3)sc2c1	–	118.2	–	–	–	43.6
COc1ccc(/C=N/n2c(C3CCCCC3)n[nH]c2=S)c(OC)c1	?	–	–	–	?	–
COc1ccc(NS(=O)(=O)c2cccc(C(=O)NNC(=O)c3ccc(C)o3)c2)cc1	–	·	–	·	–	·
CC(C)(C)c1ccc(-n2ncc3c2CCCC3NC(=O)C2(C(N)=O)CC2)cc1 (stereo not given)	13µM	–	–	–	–	–
O=C(Cn1ncc2c(=O)oc3ccccc3c21)NC1CC1	?	–	–	–	–	–
CC(C)(C)NC(=O)COC(=O)c1ccccc1NC(=O)c1ccco1	–	–	–	–	–	–
Cc1ccc(Nc2ccccc2)nn1	–	–	–	–	–	–
SMILES	Pf growth 96h	Shiga inhibitor	SARS PLP yeast	NS1 inh	Pf growth 48h	CHX counter
Cc1nc2nc(NC(=O)c3ccco3)[nH]n2c(=O)c1C	?	–	–	–	–	–
COc1ccc(OCC(=O)O/N=C(\N)Cc2cccs2)cc1	–	63.5	–	–	–	21.9
COc1ccc(CNC(=O)c2csc(Cc3ccccc3)n2)cc1	–	64	?	–	–	21
CCOC(=O)C1=C(O)c2ccccc2C(=O)/C1=C\c1ccc(C)cc1	4.15µM	–	–	–	2.94µM	–
COc1ccccc1NS(=O)(=O)c1cc(NC(=O)c2cccs2)ccc1N1CCCC1	?	–	–	–	?	–
Cc1cccc2sc(NC(=O)CN(C)S(=O)(=O)c3cccs3)nc12	–	45	–	–	–	–
COc1cccc2c1cc1c(=O)n(CC(=O)N3CCC(C)CC3)nc(C)n12	–	–	–	–	–	–
Cc1cccc(NC(=O)c2nc[nH]c2C(=O)N[C@@H](Cc2ccccc2)C(=O)OCc2ccccc2)c1	?	–	–	?	?	–
CC(C)N1C(=O)NC(=O)C2(Cc3cc([N+](=O)[O-])ccc3N(C)C2c2ccccc2)C1=O (stereo not given)	11.7µM	–	–	–	?	–
Nc1ccc(C(=O)N/N=C/c2ccccc2)cc1	–	108.4	–	–	–	40.9
C=CCn1c2ccccc2c(=O)c2cc(C#CC3(O)CCCCC3)ccc21	?	55	–	–	–	44
CC(=O)c1ccc(Nc2nc(-c3cccnc3)cs2)cc1	?	–	–	–	–	22.5
Cc1ccccc1CSCC(=O)N1CCN(c2ccccc2)CC1	–	70	–	–	–	23
CC(=O)NC[C@@H]1CN(c2ccc(N3CCOCC3)c(F)c2)C(=O)O1	15.1µM	·	·	·	–	·
Cc1cccn2cc(CCNC(=O)Cc3cccs3)nc12	–	–	–	–	–	–
